Measurements: PubChem BioAssay AID1020 (Sanford-Burnham Center for Chemical Genomics, 2008)
The campaign covered roughly 200,000 compounds. About 240 (0.12%) were called active. For the sample, actives were picked, then their nearest neighbours and some compounds at random. Values without a mark were called inactive. Cut-off read from the data, not from the text of the source: active = inhibition above about 50%; inactive = the rest.

system: glucose-6-phosphate dehydrogenase [Leuconostoc mesenteroides]; test: bacterial G6PDH enzyme inhibition, coupled readout – biochemical, Leuconostoc mesenteroides enzyme, counter-screen for G6PDH-coupled screening assays (AID 1020); conditions: Purified L. mesenteroides G6PDH, diaphorase/resazurin coupled fluorescence, 45 min; at 5 µM; active compounds read high

Compound | inhibition
Cc1ccc(C)c(-n2ccnc2SCC(N)=O)c1 | 13.8%
CCNC(=O)c1ccc(OCC(=O)Nc2ccc(F)cc2)c(OC)c1 | 0%
COc1ccc(C(=O)C2CCCN(C(=O)c3cc4nc(C)cc(C)n4n3)C2)cc1F (stereo not given) | 0.8%
Cc1ccc2cc(C)c(N3CCC(C)CC3)nc2c1 | 12.3%
CC1CCCCN1C(=S)NCc1ccccc1 (stereo not given) | -13%
COc1cccc(NC(=O)c2ccc3c(SCC(=O)O)c4c(nc3c2)CCCC4)c1 | 6%
Cc1ccc(-c2nc(C)sc2CC(=O)OCC(=O)Nc2c(F)cccc2F)cc1 | -6.1%
Cn1c(N)c(C(=O)COC(=O)c2ccccc2NCc2ccco2)c(=O)n(C)c1=O | 0.8%
Cc1ccc(COc2ccc(C(=O)NN)cc2)cc1 | 10.9%
COC(=O)C1=NNC2(c3ccc(C)cc3)C(=O)N(c3cccc(C)c3C)C(=O)C12 (stereo not given) | 5.9%
CCOC(=O)/C=C/C(=O)OCC(=O)NC(c1ccccc1)c1ccccc1 | 9.9%
COC(=O)Cc1ccc(NC(=S)NCc2ccccc2)cc1 | 12.1%
O=C(COC(=O)C1CC2C=CC1C2)Nc1ccccc1 (stereo not given) | 5.8%
Cc1cc(/C=N/NC(=O)c2cccnc2)c(C)n1CC(C)C | 2.9%
CCCCn1c(O)c(N=NC(=O)Cn2c(C(F)(F)F)nc3ccccc32)c2ccccc21 | 7.1%
CC1=C/C(=N\S(=O)(=O)c2ccccc2)C(C(C)C)=CC1=O | 1.5%
O=C(/C=C/c1ccccc1[N+](=O)[O-])OC1CCCCC1=O (stereo not given) | 3%
Nc1ncnc(Nc2cccc(Cl)c2Cl)n1 | 15%
S=c1[nH]nc(-c2ccco2)n1/N=C/c1ccc(Br)s1 | 8.8%
COc1ccc(C(C(=O)NC2CCCCC2)N(C(=O)Cc2c[nH]c3ccccc23)c2ccccc2)cc1OC (stereo not given) | 14.4%
Cc1ccccc1C(=O)OC1OC(=O)C(Cl)=C1Nc1ccccc1 (stereo not given) | 2.3%
CC(C)CNC(=S)NC(=O)c1ccc(Cl)cc1 | 4.7%
O=C(N/N=C/c1ccccn1)C12CC3CC(CC(C3)C1)C2 | 1.5%
Cc1ccccc1NC(=S)NNC(=O)c1cccc(Br)c1 | 1.2%

Compound | inhibition
O=C(NCCN1CCOCC1)c1c(F)c(F)c(F)c(F)c1F | -12.4%
COc1cc(C=O)c(Br)cc1OCC(=O)NCc1ccccc1 | 6.7%
Cc1ccc(C(=O)NC(=S)NCc2cccnc2)cc1 | -1.6%
COc1ccccc1CNC(=O)C1Cc2ccccc2C(=O)O1 (stereo not given) | 14.2%
Cc1oc2c(c1C(=O)N1CCOCC1)C(=O)c1ccccc1C2=O | 57.7% (active)
CN(CC(=O)Nc1ccccc1[N+](=O)[O-])Cc1ccc(Br)cc1 | -0.3%
Cc1ccnc2nc(C(=O)Nc3nnc(-c4ccccc4)o3)nn12 | 4.6%
CC(C)(C)NC(=O)CN(C(=O)c1csnn1)c1ccccc1-c1ccccc1 | 9.8%
CCC(=O)Nc1sc(C(=O)Nc2ccccc2)c(C)c1C(=O)OC | 7.8%
COc1ccc([C@H]2[C@H](C(C)=O)N3N=Cc4ccccc4C3C23C(=O)OC(C)(C)OC3=O)cc1 (stereo not given in full) | 4%
CCO[C@H]1OC(C(=O)Nc2ccccc2)=C[C@@H](C2CC2)[C@@H]1CCCO | 10.9%
CCc1n[nH]c(=S)n1/N=C/c1c[nH]c2ccc(Br)cc12 | -2.8%
O=C(c1cn2ccccc2n1)N1CCc2c([nH]c3ccccc23)C1c1ccccn1 (stereo not given) | 16.7%
O=c1c2c(ncn1Cc1ccccc1)nc1n2CCC1 | 10.7%
CSc1c(SCc2ccccc2)cnn(Cc2ccccc2)c1=O | 5.1%
O=C(CSc1nnc(SCc2ccc(Cl)cc2)s1)N/N=C/c1ccccc1Cl | -21.5%
COc1ccc(Cn2c(-c3ccc(Cl)cc3)c[n+]3ccccc23)cc1 | -9.3%
COC(=O)c1ccc(NC(=S)NN2CCOCC2)cc1 | -2.2%
Cc1ccc(NC(=O)OCCNC(=O)c2ccncc2)cc1 | 7.9%
Cc1nn(-c2ccccc2)c(C)c1/C=N/NC(=O)CSc1nc2ccccc2c(=O)n1-c1ccccc1 | -5.5%
OCCC1CN(Cc2cccn2-c2nccs2)CCN1CCc1ccccc1 (stereo not given) | 12.9%
Cc1[nH]c2ccccc2c1-c1ccc(Cl)nn1 | 6.2%
O=C(N/N=C/c1ccc(OCc2ccccc2)cc1)c1ccc(O)cc1 | 4.1%
CCOC(=O)C1CN(S(=O)(=O)c2ccc(F)cc2)C1 | 4.5%

Compound | inhibition
Cn1c(=O)c2c(ncn2CC(=O)N/N=C/c2cn[nH]c2-c2ccc(F)cc2)n(C)c1=O | -4.7%
NS(=O)(=O)c1ccc(NC(=O)COC(=O)C2(c3ccc(F)cc3)CCCC2)cc1 | 16.5%
O=[N+]([O-])c1cc(S(=O)(=O)CCCN2CCOCC2)ccc1F | 10.3%
COc1ccc(C)cc1NC(=O)C(OC(=O)c1cccc(S(=O)(=O)N(C)c2ccccc2)c1)c1ccccc1 (stereo not given) | 0.4%
COc1cc(C(=O)NCc2ccc(-n3cccc3)cc2)cc(OC)c1OC | 12.2%
Cc1cccc(-c2nc3ccccc3c(=O)n2NC(=O)Cc2ccc(Cl)cc2)c1 | 12.9%
Cc1ccc(-c2cc(N)on2)cc1 | 4.2%
O=C1NC(c2ccccc2)CCC1(Cl)Cl (stereo not given) | -1%
CCCCS(=O)c1snnc1C (stereo not given) | 7.1%
O=C(Nc1ccc(N2CCN(C(=O)c3cccs3)CC2)cc1)c1cccnc1Cl | 5.3%
CCC1(CC)NC(=O)N(Cc2nc3ccccc3s2)C1=O | 10.3%
O=C(CN1C(=O)c2cccc3cccc(c23)C1=O)N1CCCCC1 | -0.3%
O=C(Nc1ccc(-c2ccc3nncn3n2)cc1)C1CCCCC1 | 3.6%
CCC(C)NCC(=O)Nc1ccc([N+](=O)[O-])cc1C(=O)Nc1ccccc1F (stereo not given) | 4.8%
COc1ccccc1N=Cc1c(O)c2ccccc2oc1=O | 2.9%
CC(=O)Oc1cc2c(C(=O)NCCN3CCOCC3)c(C)oc2c2ccccc12 | 51% (active)
O=C(O)/C=C/c1cn(Cc2ccccc2)nc1-c1cccs1 | 2%
CC(C(=O)N=Nc1c(O)n(C)c2ccc(Br)cc12)n1cnc2ccccc2c1=O (stereo not given) | -0.8%
OC(c1nnc(-c2ccccc2)o1)c1cccs1 (stereo not given) | 10.6%
Cc1ccc(N2C(=O)SC(N(CC(=O)O)c3ccc(C)cc3)C2=O)cc1 (stereo not given) | 21.1%
O=C(c1snnc1-c1ccccc1)N1CCOCC1 | -2.4%
CSc1ncccc1C(=O)N1CCCC(CCC(=O)NCc2ccccc2F)C1 (stereo not given) | 8.1%
O=C(CC1NCCNC1=O)Nc1cc(Cl)cc(Cl)c1 (stereo not given) | -3.6%
CC(=O)Oc1c(C(=O)c2nnc(C)o2)c(=O)n(Cc2ccccc2)c2ccccc12 | 2.5%

Compound | inhibition
Cc1csc(Nc2ccc(Cl)cc2)[n+]1-c1ccc(Cl)cc1 | -4%
ClC1(Cl)CC1CSc1ncn[nH]1 (stereo not given) | 10.4%
COC(=O)c1nc(NC(=O)c2ccc(F)cc2)n[nH]1 | -4.4%
O=C(NC1CCCC1)C(c1ccc(N2CCOCC2)cc1)N(C(=O)c1ccco1)c1ccccc1F (stereo not given) | 14.1%
O=C(/C=C/c1ccc(Cl)c([N+](=O)[O-])c1)c1cccnc1 | 0.4%
O=C(COC(=O)CSc1nnc(-c2ccc(Cl)cc2)o1)Nc1cc(Cl)cc(Cl)c1 | -35.2%
CC(C)(C)CC(=O)Nc1nnc(SCC(=O)NCc2cccs2)s1 | 10.3%
CCOC(=O)/C(N=Nc1cc(C(=O)O)cc(C(=O)O)c1)=C(\O)CCl | -9.1%
Cc1c(Br)c([N+](=O)[O-])nn1CC(=O)Nc1sc2c(c1C(=O)OC(C)C)CCC(C)C2 (stereo not given) | -7.9%
O=C(Nn1cnnc1)c1ccc([N+](=O)[O-])cc1 | 6%
COc1ccc(-c2cc(C(=O)NC(Cc3c[nH]c4ccccc34)C(=O)O)c(C)o2)cc1OC (stereo not given) | 6.7%
CC(=O)n1cc([C@H]2C=C(C(=O)N3CCOCC3)O[C@@H](OCc3ccc(CO)cc3)C2)c2ccccc21 | 13.3%
CC1(C)C2CC=C(/C=N/NC(=O)c3ccc(Cl)cc3)C1C2 (stereo not given) | 6.3%
Cc1ccc(C(=O)N2CC(=O)Nc3ccccc32)o1 | 2.3%
CCOC(=O)c1c(C)[nH]c2c1-c1ccccc1C(=O)C2=O | 55.3% (active)
CSc1ccc(CNCCN2CCOCC2)cc1 | 11%
CCO[C@H]1OC(C(=O)N2CCOCC2)=C[C@@H](c2ccc3c(c2)OCO3)[C@@H]1CCCO | 9.9%
CC(O)c1cccc(NC(=O)Cc2cccc3ccccc23)c1 (stereo not given) | 0.6%
COc1ccc(/C=N/S(=O)(=O)c2ccccc2)cc1OC | 8.4%
C=CCn1c(CCNC(=O)c2ccccc2F)nnc1SCC(=O)Nc1ccc(OC)cc1 | 0.9%
CCCN(CCC)CCCNC(=O)CNC(=O)c1nn(-c2ccc(OC)cc2)c(=O)c2ccccc12 | 6%
O=[N+]([O-])c1cccc(-c2nnc3c4ccccc4c4ccccc4n23)c1 | 9.1%
Cc1cccc(NC(=S)NCCN(C2CCCCC2)C2CCCC2)c1 | 3.8%
